In PubChem BioAssay (NCATS):
Results filed as inconclusive are left out. A call without a number means that no potency is given here. Calls of active or inactive are those of the source. Unless noted, calls follow the shape of the dose curve; as a rule, active = well fitted curve in the direction sought with a large enough effect; inconclusive = small, poorly fitted or top-dose-only effect, or another doubt; inactive = no such curve, though single readings can be large; an effect the other way counts as inactive or inconclusive.

Legend:
[1] = system: Zika virus NS2B-NS3 protease; assay: Primary screen GU AMC qHTS for Zika virus inhibitors (AID 1347154); also: nearly all actives have a fitted effect of over 70% in size; also: potency is read from the fitted curve at half-maximal effect
Method in brief: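 Unlinked Zika NS2B hydrophilic domain/NS3 protease domain noncovalent complex (25 nM final) in 10 mM Tris-HCl pH 8.0, 0.01% Tween 20, with AMC peptide substrate. Fluorescence (ex 340, em 450 nm) change over 15 min, room temperature; percent inhibition fitted to 4-parameter Hill equation.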

[2] = Confirmatory qHTS for small molecule stabilizers of the endoplasmic reticulum resident proteome: Secreted ER Calcium Modulated Protein (SERCaMP) assay (AID 1508628); also: nearly all actives have a fitted effect of over 40% in size; also: potency is read from the fitted curve at half-maximal effect
Method in brief: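 GLuc-SERCaMP-expressing SH-SY5Y cells, pretreated 16 h with compound, are challenged with thapsigargin to empty ER calcium stores; after 4 h, coelenterazine is added directly to the medium and luminescence is imaged.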

[3] = Primary qHTS for small molecule stabilizers of the endoplasmic reticulum resident proteome: Secreted ER Calcium Modulated Protein (SERCaMP) assay (AID 1508630)
Method in brief: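 The SH-SY5Y reporter protocol was run at 3 concentrations up to 38.3 uM (primary) or 11 concentrations (follow-up): 16 h compound, 100 nM thapsigargin for 4 h, then extracellular luciferase luminescence.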

[4] = AP1 Signaling Pathway (AID 357; active = well fitted curve in either direction with a large enough effect, not every such curve was filed as active;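 also: ME-180 reporter cells stimulated with EGF at its EC50 level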); conditions: ME-180 AP-1-bla reporter, EGF-induced, beta-lactamase ratio, 5 h; at 38 µM (top of the series)
Method in brief: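 First, ME-180 AP-1-bla cells were cultured overnight at 37 °C in low-serum Opti-MEM. Next, titrated compounds with EC50 EGF were incubated 5 hours. Finally, CCF4 was added for 2.5 hours and the 460/530 nm ratio recorded.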

[5] = NFAT Signaling Pathway (AID 444; active = well fitted curve in either direction with a large enough effect, not every such curve was filed as active;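 also: carbachol stimulus at about its EC50 of 1 µM final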); conditions: Jurkat NFAT-bla M1, carbachol, beta-lactamase ratio, 5 h; at 38 µM (top of the series)
Method in brief: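 Jurkat cells carrying an NFAT-driven β-lactamase reporter and co-transfected muscarinic M1 receptor were treated with compound plus carbachol (1 uM final, an EC50 level) for 5 h at 37 °C. CCF4 loading followed for 1 h at RT; 460/530 nm ratio gave %activity.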

[6] = Stat Signaling Pathway (AID 446; active = well fitted curve in either direction with a large enough effect, not every such curve was filed as active;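 also: ME-180 cervical cancer cells given 40 pM IL-6 alongside compound; SIE-controlled beta-lactamase reporter measured as 460/530 nm FRET emission ratio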); conditions: ME-180 (cervical carcinoma) SIE beta-lactamase reporter, IL-6 stimulated, 5 h; at 38 µM (top of the series)
Method in brief: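 Compound effects on IL-6-induced STAT reporter activity were measured in ME-180 cells. After overnight culture, cells were co-treated with 40 pM IL-6 for 5 hrs before beta-lactamase substrate loading at room temperature.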

[7] = target: Glucocorticoid receptor (Homo sapiens) (UniProt P04150); assay: GR-GFP Redistribution (AID 450;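 active = compounds whose dose series gives a full or clear partial fitted curve of increased nuclear translocation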; also: potency is read from the fitted curve at half-maximal effect); conditions: U2OS GR-GFP nuclear translocation, laser cytometry, 2 h
[8] = target: Glucocorticoid receptor (Homo sapiens) (UniProt P04150); assay: GR-EFC Redistribution (AID 451; calls by dose curve; also: potency is read from the fitted curve at half-maximal effect); conditions: CHO-K1 GR-EFC translocation, beta-gal luminescence, 2 h
Method in brief: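 CHO-K1 cells stably expressing nuclear-localized β-gal enzyme acceptor and GR fused C-terminally to the enzyme donor fragment; ligand-driven nuclear translocation restores β-gal by complementation. Compounds titrated up to 46 uM final, 2 h at 37 °C; luminescence read.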

[9] = target: 3',5'-cyclic-AMP phosphodiesterase 4B (Homo sapiens) (UniProt Q07343); assay: qHTS Assay for Inhibitors of PDE-IV (AID 607; active = well fitted activation curve with a large enough effect in the main read-out, with a control signal flat, not every such curve was filed as active)
Method in brief: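 ACTOne HEK293 cells carry a modified cAMP-gated CNG channel and express endogenous PDE4; plated 1000 cells/well, compounds up to 22.9 uM final. Membrane-potential dye fluorescence (ex 535/em 590) was read; parental cells received 10 uM forskolin + 100 uM RO 20-1724.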

[10] = target: Guanine nucleotide-binding protein G(i) subunit alpha-1 (Homo sapiens) (UniProt P63096); assay: qHTS Assay for Inhibitors of RGS12 GoLoco Motif Activity (Green Fluorophore) (AID 879);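 also: negative values mean loss of peptide binding seen as reduced polarization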
Method in brief: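 A drop in FITC polarization marked displacement of the FITC-tagged RGS12 GoLoco peptide (10 nM) from Gαi1 (50 nM). Compounds were incubated 10 min at room temperature in Tris pH 7.5 buffer containing 150 mM NaCl, 0.1 mM GDP and 0.05% NP40; unlabeled peptide titration served as control.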

[11] = target: Cytochrome P450 2C9 (Homo sapiens) (UniProt P11712); assay: qHTS Assay for Inhibitors and Substrates of Cytochrome P450 2C9 (AID 883); also: nearly all actives have a fitted effect of over 60% in size
Method in brief: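 Human CYP2C9 (10nM) hydroxylated Luciferin-H (100uM, at its KM) to luciferin in 25mM KPO4. Compound was preincubated 10 min at 37C, then NADPH regeneration started a 60 min reaction at 37C. Luminescence was read after detection reagent, normalized to 57uM sulphaphenazole.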

[12] = target: Cytochrome P450 3A4 (Homo sapiens) (UniProt P08684); assay: qHTS Assay for Activators of Cytochrome P450 3A4 (AID 885); also: nearly all actives have a fitted effect of over 65% in size
Method in brief: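 CYP3A4 activity: Luciferin-PPXE O-dealkylation, 25uM substrate, 200mM KPO4, RT throughout. Read-out is luciferase luminescence; higher values reflect activation.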

[13] = Confirmation and Secondary Assay for Modulators of Hemoglobin Beta Chain Splicing at IVS2 654 locus (AID 910);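 also: per-well total GFP intensity by laser scanning cytometry after 2-day treatment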
Method in brief: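 HeLa cells stably carrying EGFP interrupted by mutant beta-globin IVS2-654 intron (CMV-driven) were treated with compound for 2 days at 37C; corrected splicing was scored as total peak GFP intensity per well (488 nm excitation, 500-520 nm emission).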

[14] = Confirmation and Secondary Assay for Modulators of Hemoglobin Beta Chain Splicing at IVS2 705 locus (AID 930);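 also: HeLa cells stably expressing the EGFP-705 splicing reporter; GFP fluorescence per well restored by corrected splicing of the IVS2-705 intron in EGFP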
Method in brief: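 HeLa EGFP-705 reporter; 500 cells/well, o/n 37C 5% CO2; cpd 2 d; 488 ex/500-520 em laser scan; total peak GFP intensity/well. Ref: 500 nM […] antisense PNA.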

[15] = target: Pyruvate kinase (Leishmania mexicana) (UniProt Q27686); assay: qHTS Validation Assay for Inhibitors of Leishmania Mexicana Pyruvate Kinase (AID 945)
Method in brief: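 Substrate mix (0.5 mM PEP, 0.1 mM ADP, 7 mM MgCl2, 50 mM KCl, pH 7.2 imidazole) received compound by pin tool, then 0.2 nM LmPYK E451W. After 1 h at room temperature, PKLight was added and luminescence measured.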

[16] = target: Pyruvate kinase PKM (Homo sapiens) (UniProt P14618); assay: qHTS Assay for Activators of Human Muscle Pyruvate Kinase (AID 954; active = well fitted curve in the direction sought with a large enough effect, not every such curve was filed as active)
Method in brief: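 A coupled luminescent readout tracked ATP made from ADP by purified PKM2. Final conditions included 0.1 nM enzyme, PEP and ADP at 0.5 and 0.1 mM, pH 7.2 imidazole buffer with BSA, and a one-hour room-temperature reaction.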

[17] = target: Alpha-galactosidase A (Homo sapiens) (UniProt P06280); assay: Counterscreen for Glucocerebrosidase Inhibitors: qHTS Assay for Human alpha-Galactosidase at pH 4.5 (AID 992)
Method in brief: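 Citrate buffer pH 4.5, Tween-20 0.005%. Enzyme 2 nM, substrate 80 uM, 20 min RT. Stop pH 10. Fluorescence Ex 365/Em 440. AC50 by Hill fit.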

[18] = target: alpha-glucosidase (Oryza sativa, rice) (UniProt Q653V4); assay: Counterscreen for Glucocerebrosidase Inhibitors: qHTS Assay for Rice alpha-Glucosidase at pH 5.0 (AID 997)
Method in brief: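 Endpoint fluorogenic assay at pH 5.0: compounds (0.7 nM to 77 uM) titrated against 4 nM rice enzyme and 400 uM 4-MU-alpha-glucoside for 20 min at room temperature; NaOH/glycine stop, read ex 365/em 440 nm, Hill-fitted AC50.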

[19] = qHTS Assay for Lipid Storage Modulators (AID 1519; calls by dose curve); conditions: Drosophila S3 cells, BODIPY lipid droplet/cell ratio, laser cytometry, cells loaded with oleic acid
Method in brief: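 Cells seeded at 5,000 per well were treated with compounds over a concentration series and loaded with oleic acid (400 uM, as added). Lipid droplet fluorescence (488 nm excitation, 500-530 nm channel) was read by laser-scanning cytometry and normalized to 20 uM Triacsin C.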

[20] = target: DNA dC->dU-editing enzyme APOBEC-3G (Homo sapiens) (UniProt Q9HC16); assay: qHTS for inhibitors of Vif-A3G interactions: Validation (AID 588379)
Method in brief: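 Yellow fluorescence (Ex 488, Em 500-530) of Vif-coexpressing HeLa A3G-eYFP cells, scanned by Acumen cytometer, reports blocked A3G degradation. Cells plated at 700/well overnight at 37 deg C before compound addition, then a further overnight compound incubation at 37 deg C.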

[21] = Counterscreen qHTS for small molecule stabilizers of the endoplasmic reticulum resident proteome: GLuc-NoTag assay (AID 1508627)
Method in brief: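 Secreted GLuc lacking the SERCaMP modification is measured in SH-SY5Y cells exposed to compound for 19 h and then to thapsigargin (100 nM, 4 h) to deplete ER calcium; hits retested at 11 concentrations, up to 76.6 uM.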

[22] = target: Mitogen-activated protein kinase 10 (Mus musculus) (UniProt Q61831); assay: JNK3 AlphaScreen Assay (AID 530; active = well fitted curve in either direction with a large enough effect, not every such curve was filed as active;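 also: kinase came from lysate of stimulated human HepG2 cells; signal reports phosphorylation of biotinylated GST-cJun 1-79 at Ser73 with 10 µM ATP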)
Method in brief: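 Biotinylated GST-cJun(1-79) served as substrate for JNK3 in HepG2 lysates stimulated with IL-1beta and TNF-alpha. ATP was 10 uM final, pH 7.6. Ser73 phosphorylation was quantified by AlphaScreen (680 nm excitation).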

Glucocorticoid receptor (Homo sapiens), sequence (P04150 whole entry, looked up, the tested form may be a part): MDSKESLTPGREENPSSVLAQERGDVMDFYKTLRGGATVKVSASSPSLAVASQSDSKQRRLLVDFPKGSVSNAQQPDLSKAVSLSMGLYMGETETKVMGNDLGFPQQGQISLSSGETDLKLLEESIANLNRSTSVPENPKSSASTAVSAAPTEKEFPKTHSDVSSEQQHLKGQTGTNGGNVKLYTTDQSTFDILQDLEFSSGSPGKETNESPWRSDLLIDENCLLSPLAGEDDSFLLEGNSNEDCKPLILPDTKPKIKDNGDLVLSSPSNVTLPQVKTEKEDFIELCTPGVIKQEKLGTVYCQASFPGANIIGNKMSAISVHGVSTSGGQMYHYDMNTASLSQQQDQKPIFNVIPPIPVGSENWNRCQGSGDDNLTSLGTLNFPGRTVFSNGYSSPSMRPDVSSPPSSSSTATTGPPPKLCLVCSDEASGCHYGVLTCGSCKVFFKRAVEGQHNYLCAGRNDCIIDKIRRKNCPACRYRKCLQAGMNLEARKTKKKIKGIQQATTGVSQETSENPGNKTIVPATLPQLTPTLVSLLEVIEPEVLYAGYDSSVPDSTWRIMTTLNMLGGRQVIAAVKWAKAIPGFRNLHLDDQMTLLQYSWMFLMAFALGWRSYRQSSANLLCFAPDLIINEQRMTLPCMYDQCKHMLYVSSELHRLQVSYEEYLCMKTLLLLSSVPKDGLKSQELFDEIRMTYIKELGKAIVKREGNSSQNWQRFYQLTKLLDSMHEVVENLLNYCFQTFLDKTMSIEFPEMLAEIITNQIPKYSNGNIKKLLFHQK
3',5'-cyclic-AMP phosphodiesterase 4B (Homo sapiens), sequence (Q07343 whole entry, looked up): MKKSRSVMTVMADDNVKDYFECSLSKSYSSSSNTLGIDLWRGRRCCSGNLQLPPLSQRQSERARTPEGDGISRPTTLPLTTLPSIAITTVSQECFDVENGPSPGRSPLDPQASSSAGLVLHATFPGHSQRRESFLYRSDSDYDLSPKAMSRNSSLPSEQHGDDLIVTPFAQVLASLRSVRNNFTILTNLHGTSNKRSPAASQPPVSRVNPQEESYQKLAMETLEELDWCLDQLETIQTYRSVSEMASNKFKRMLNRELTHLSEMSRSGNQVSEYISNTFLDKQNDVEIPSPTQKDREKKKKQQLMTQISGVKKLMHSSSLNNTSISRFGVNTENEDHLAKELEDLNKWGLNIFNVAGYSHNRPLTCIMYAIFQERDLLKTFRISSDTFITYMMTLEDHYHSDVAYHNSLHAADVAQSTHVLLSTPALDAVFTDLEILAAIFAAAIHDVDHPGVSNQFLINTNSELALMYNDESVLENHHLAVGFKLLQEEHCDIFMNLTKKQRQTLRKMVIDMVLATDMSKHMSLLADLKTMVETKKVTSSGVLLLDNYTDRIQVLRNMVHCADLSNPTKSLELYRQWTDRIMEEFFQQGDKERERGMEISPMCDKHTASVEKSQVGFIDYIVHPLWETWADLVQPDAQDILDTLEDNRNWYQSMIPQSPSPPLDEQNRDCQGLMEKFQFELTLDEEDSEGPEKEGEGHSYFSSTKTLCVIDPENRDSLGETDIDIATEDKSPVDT
DNA dC->dU-editing enzyme APOBEC-3G (Homo sapiens), sequence (Q9HC16 whole entry, looked up): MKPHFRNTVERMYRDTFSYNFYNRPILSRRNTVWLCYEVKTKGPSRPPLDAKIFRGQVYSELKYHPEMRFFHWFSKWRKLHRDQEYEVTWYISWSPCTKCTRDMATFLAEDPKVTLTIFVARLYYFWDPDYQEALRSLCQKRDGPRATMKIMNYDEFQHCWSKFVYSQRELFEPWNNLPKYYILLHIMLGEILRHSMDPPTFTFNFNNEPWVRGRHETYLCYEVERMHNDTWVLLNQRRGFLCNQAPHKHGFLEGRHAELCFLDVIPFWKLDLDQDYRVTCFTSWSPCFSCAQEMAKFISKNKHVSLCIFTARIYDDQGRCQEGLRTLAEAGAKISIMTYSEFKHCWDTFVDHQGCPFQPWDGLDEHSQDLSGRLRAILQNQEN
Pyruvate kinase PKM (Homo sapiens), sequence (P14618 whole entry, looked up): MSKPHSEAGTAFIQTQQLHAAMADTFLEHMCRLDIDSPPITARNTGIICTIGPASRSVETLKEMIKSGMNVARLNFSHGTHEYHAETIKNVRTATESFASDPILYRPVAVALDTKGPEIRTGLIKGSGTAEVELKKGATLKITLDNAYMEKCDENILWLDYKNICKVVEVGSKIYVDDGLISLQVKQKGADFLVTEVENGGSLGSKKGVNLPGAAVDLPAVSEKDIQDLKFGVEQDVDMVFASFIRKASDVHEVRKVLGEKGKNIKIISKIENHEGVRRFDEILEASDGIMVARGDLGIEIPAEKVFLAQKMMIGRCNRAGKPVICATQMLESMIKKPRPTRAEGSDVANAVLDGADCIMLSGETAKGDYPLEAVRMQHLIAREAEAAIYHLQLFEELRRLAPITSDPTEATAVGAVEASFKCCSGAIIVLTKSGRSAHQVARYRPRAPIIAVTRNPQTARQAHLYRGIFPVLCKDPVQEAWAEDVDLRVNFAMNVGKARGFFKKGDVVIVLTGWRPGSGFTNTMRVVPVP
Pyruvate kinase (Leishmania mexicana), sequence (Q27686 2-499 E452W): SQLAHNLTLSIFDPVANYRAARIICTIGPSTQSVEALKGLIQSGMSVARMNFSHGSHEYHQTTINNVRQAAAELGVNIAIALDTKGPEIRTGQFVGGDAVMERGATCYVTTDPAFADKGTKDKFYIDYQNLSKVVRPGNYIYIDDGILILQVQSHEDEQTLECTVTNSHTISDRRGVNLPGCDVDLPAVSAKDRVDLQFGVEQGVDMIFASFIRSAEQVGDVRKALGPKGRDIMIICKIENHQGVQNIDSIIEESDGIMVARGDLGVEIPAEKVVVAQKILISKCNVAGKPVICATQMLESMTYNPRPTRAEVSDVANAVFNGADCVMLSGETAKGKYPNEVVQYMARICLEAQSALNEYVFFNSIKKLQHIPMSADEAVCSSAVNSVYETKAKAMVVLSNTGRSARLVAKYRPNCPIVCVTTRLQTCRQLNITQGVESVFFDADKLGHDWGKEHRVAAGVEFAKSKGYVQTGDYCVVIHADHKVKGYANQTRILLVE
Guanine nucleotide-binding protein G(i) subunit alpha-1 (Homo sapiens), sequence (P63096 whole entry, looked up): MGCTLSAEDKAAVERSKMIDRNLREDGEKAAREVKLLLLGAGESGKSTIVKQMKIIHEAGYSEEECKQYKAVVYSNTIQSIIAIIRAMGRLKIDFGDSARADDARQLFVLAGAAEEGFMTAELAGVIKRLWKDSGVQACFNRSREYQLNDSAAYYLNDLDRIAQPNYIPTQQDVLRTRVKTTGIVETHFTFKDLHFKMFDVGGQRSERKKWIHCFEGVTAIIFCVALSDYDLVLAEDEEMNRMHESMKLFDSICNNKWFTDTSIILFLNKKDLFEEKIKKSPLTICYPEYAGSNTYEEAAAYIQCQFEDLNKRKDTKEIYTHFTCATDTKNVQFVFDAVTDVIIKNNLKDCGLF
Cytochrome P450 2C9 (Homo sapiens), sequence (P11712 whole entry, looked up): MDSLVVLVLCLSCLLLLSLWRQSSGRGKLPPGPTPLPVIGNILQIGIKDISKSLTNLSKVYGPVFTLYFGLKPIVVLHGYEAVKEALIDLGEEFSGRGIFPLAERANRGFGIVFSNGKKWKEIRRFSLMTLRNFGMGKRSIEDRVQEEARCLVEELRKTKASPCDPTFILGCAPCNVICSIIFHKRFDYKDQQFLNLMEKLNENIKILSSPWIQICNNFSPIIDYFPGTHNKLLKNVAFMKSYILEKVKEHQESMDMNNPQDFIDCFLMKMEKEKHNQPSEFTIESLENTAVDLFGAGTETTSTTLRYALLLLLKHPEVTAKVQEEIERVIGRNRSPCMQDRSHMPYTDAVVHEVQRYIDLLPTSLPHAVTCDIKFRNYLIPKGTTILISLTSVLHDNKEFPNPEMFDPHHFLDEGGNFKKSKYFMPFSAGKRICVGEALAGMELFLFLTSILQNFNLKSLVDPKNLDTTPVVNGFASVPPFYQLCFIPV
Alpha-galactosidase A (Homo sapiens), sequence (P06280 whole entry, looked up): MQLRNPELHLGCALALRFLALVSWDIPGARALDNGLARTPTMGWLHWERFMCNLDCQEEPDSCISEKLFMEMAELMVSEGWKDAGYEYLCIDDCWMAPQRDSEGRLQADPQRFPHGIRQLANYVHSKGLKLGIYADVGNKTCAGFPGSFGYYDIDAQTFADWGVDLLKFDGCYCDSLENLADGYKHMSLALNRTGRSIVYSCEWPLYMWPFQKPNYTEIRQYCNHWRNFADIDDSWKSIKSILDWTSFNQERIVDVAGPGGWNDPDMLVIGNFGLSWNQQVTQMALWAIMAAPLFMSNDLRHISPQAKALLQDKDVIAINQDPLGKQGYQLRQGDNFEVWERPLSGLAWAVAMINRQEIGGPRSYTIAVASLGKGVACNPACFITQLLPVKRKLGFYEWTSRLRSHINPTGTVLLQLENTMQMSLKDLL
Cytochrome P450 3A4 (Homo sapiens), sequence (P08684 whole entry, looked up): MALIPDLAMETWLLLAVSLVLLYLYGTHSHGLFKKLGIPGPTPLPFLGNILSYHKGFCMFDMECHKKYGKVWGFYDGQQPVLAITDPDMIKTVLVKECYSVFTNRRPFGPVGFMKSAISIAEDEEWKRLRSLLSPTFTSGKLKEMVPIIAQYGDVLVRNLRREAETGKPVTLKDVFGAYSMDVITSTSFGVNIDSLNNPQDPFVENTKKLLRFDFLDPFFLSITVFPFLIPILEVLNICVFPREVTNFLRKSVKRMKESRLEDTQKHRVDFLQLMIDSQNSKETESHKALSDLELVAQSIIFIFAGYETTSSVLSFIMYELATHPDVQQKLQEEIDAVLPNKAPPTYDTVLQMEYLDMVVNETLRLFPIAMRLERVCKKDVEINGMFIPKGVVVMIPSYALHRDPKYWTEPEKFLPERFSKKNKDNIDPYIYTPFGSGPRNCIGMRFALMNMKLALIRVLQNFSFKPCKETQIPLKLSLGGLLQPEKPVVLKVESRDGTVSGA

Compound: Cc1cc(C)c(N(Cc2ccccc2)S(=O)(=O)c2ccc(OCCNC(=O)c3cc4ccccc4o3)cc2)c(C(=O)NO)c1
- Potency [1]: inactive
- Potency [2]: inactive

Compound: CC1=C(/C=C/C(C)=C/C=C/C(C)=C\CO)C(C)(C)CCC1
- Potency [1]: inactive
- Potency [3]: inactive

Compound: Oc1cc2c(cc1O)[C@H](c1ccccc1)CNCC2
- activity change, negative = inhibition [4]: -11.5% (inactive)
- activity change, negative = inhibition [5]: -1.81% (inactive)
- activity, negative = inhibition [6]: 0.446% (inactive)
- Potency [7]: > 46 µM (inactive)
- Potency [8]: > 46 µM (inactive)
- Potency [9]: inactive
- outcome [10]: inactive
- Potency [11]: inactive
- Potency [12]: inactive
- outcome [13]: inactive
- outcome [14]: inactive
- Potency [15]: inactive
- outcome [16]: inactive
- outcome [17]: inactive
- outcome [18]: inactive
- activity change, negative = inhibition ([19]; at 57.5 µM (top of the series)): -0.123% (inactive)
- max response ([19]; measured here: cell count channel max response): 4.46%
- max response ([19]; measured here: lipid channel max response): 3.98%
- Potency [20]: inactive
- Potency [1]: inactive
- Potency [21]: inactive
- Potency [2]: inactive

Compound: COc1ccc2[nH]cc(CCO)c2c1
- Potency [1]: inactive
- Potency [3]: inactive

Compound: CN1C[C@H](C(=O)N[C@]2(C)O[C@@]3(O)[C@H]4CCCN4C(=O)[C@H](Cc4ccccc4)N3C2=O)C[C@H]2c3cccc4[nH]cc(c34)C[C@@H]21
- Potency [7]: > 46 µM (inactive)
- Potency [8]: > 46 µM (inactive)
- Potency [22]: inactive
- Potency [20]: inactive
- Potency [1]: inactive
- Potency [21]: inactive
- Potency [2]: 25.1 µM (active)

Compound: COc1ccc(CCCOC(Cn2ccnc2)c2ccc(OC)cc2)cc1 (centres undefined)
- Potency [1]: inactive
- Potency [3]: inactive

Compound: COC(=O)[C@@H](N)CSC/C=C(\C)CC/C=C(\C)CCC=C(C)C
- Potency [1]: inactive
- Potency [3]: inactive

Compound: CCCCC[C@H](O)CC[C@H]1[C@H](O)CC(=O)[C@@H]1CCCCCCC(=O)O
- activity change, negative = inhibition [1]: 15.4% [at 6.83 µM] (inactive)
- activity change, negative = inhibition [3]: -15% [at 3.88 µM] (inactive)

Compound: O=C(O)CCc1cc(I)c(O)c(I)c1
- Potency [1]: inactive
- Potency [3]: inactive

Compound: C=C1CC[C@H](O)C/C1=C/C=C1\CCC[C@]2(C)C([C@H](C)CCCC(C)(C)O)CC[C@@H]12 (some centres undefined)
- Potency [1]: inactive
- Potency [3]: inactive

Compound: Nc1c(S(=O)(=O)O)cc(Nc2ccc(Cl)cc2)c2c1C(=O)c1ccccc1C2=O
- Potency [1]: inactive
- Potency [3]: inactive

Compound: CCCC(=O)NCCc1c(I)[nH]c2ccc(OC)cc12
- Potency [1]: inactive
- Potency [3]: inactive

Compound: CCC1Cc2cc(O)ccc2C2=C1c1ccc(O)cc1CC2CC (centres undefined)
- Potency [1]: 3.77 µM (active)
- Potency [3]: inactive

Compound: C=C1Cc2c(Cl)cc3[nH]c4c5c3c2[C@@]2(O)[C@@H]1C[C@@H]2C(C)(C)O[C@H]5[C@@H]1CC[C@@]2(O)[C@@]35O[C@@H]3[C@@H](O)[C@@H](C(=O)O)O[C@H]5CC[C@]2(C)[C@@]41C
- Potency [1]: inactive
- Potency [3]: inactive

Compound: CCCCC[C@H](O)/C=C/[C@H]1C(=O)C=C[C@@H]1C/C=C\CCCC(=O)O
- activity change, negative = inhibition [1]: 15.7% [at 6.83 µM] (inactive)
- activity change, negative = inhibition [3]: -10.1% [at 3.88 µM] (inactive)

Compound: CCCCCCCC(=O)OC[C@H](CO)OC(=O)CCCCCCC
- activity change, negative = inhibition [1]: 4.76% [at 6.83 µM] (inactive)
- activity change, negative = inhibition [3]: -8.21% [at 3.88 µM] (inactive)

Compound: CS(=O)(=O)Nc1c(O)ccc2c1CCCC2C1=NCCN1 (centres undefined)
- Potency [1]: inactive
- Potency [3]: inactive
